target: CSGALNACT1; experiment: pooled miR-30 sensor sort-seq; sequence = guide strand; conditions: shRNA
Further: reference of the scale not given here.

| Sequence | sensor-assay potency score (higher = more potent) |
| --- | --- |
| TAATTCAGTTACTTCCACCTGG | 0.629 |
| TTGCTGTGGAGATACTTGCGAT | -1.14 |
| TATTGATGAAGTCTGACCGATA | -0.823 |
| TATCTCGTGCCTGAACACCAGC | -0.848 |
| TTGGACTGCATGCACATCTTGT | -0.464 |
| TTGATGTCCAGATCAAACCCAC | -0.21 |
| ATATTGATGAAGTCTGACCGAT | -0.598 |
| TTAGCTGTGCAATACCACCTTC | -0.0505 |
| TTAAACAATGAGTTTACTGTGA | -0.267 |

target: CSTF3; experiment: as above; conditions: shRNA

| Sequence | sensor-assay potency score (higher = more potent) |
| --- | --- |
| TTGATCATCGGATTAACACAAC | -0.951 |
| TTGGTATCTTGCATCTTCGGAA | -0.546 |
| TAGAGCATAGGTCTGTTCCGTA | 0.181 |
| TAGCTGCTAGCTTAGCACGGGA | -0.406 |
| TCGGATTAACACAACCTCGTTG | -0.511 |
| TTTAGCTAAATGAATATTGATA | -0.643 |
| TACTTGTTATAGTCTCTCCAGA | -0.878 |
| TTCATCTGAATCCTCGTTGGGC | 0.448 |
| TTATTCTTTGATTTTCTGCATA | -0.891 |
| TTCTGGTATCTTCTCTTGCTTT | -0.975 |
| TTTTCTATCCACTTCATCTTTC | -0.135 |
| TTTGCTTAGAGCATAGGTCTGT | 0.755 |
| TACTGCATTACTTTCCACGGGG | 0.0681 |
| TTCTTCTTCAATAAAGTGCTTA | -0.0244 |
| TTTGTCTATAGGTTGATTCTGT | -0.133 |
| TTTGGTATCTTGCATCTTCGGA | -0.026 |
| TGAACTTGTATCTATCTACTAG | -0.0129 |
| TTGAATGCTGTAAACCGTCTTT | -0.262 |
| TTTCTTTGTAACTTGGTAGTTT | -0.139 |
| TAAATCAATGTGCAAAACCTTC | -1.01 |
| TTGTTTTTTCTCAAGAACCATG | -1.15 |

— the OligoGym collection
